Test [1] can be described thus: NCI Yeast Anticancer Drug Screen. Data for the rad50 strain (AID 155).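 Further: 0% = growth of vehicle-only cultures of the same strain.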 Conditions: S. cerevisiae rad50 strain growth inhibition; at 50.0 µM; stronger effect = higher value. The method, boiled down:
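Compounds were tested on a yeast strain with an engineered DNA damage repair alteration; the reported value is growth inhibition normalised to vehicle treatment.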

Test [2] in a line: NCI Yeast Anticancer Drug Screen. Data for the mec2-1 strain (AID 157). As to conditions: S. cerevisiae mec2-1 strain, at 50.0 µM, stronger effect = higher value. The method, boiled down:
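Test agents were screened against the mec2-1 yeast strain, with defined DNA repair or cell cycle alteration. Growth was scored as inhibition against vehicle-only controls.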

Test [3] in a line: NCI Yeast Anticancer Drug Screen. Data for the sgs1 mgt1 strain (AID 161).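 Further: 0% = growth of cultures given vehicle only.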 As to conditions: S. cerevisiae sgs1 mgt1 strain, at 50.0 µM, stronger effect = higher value. The method, boiled down:
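Read-out: growth inhibition vs vehicle controls. Cells: mutant yeast strain deficient in DNA damage repair.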

Test [4] is described as follows: NCI Yeast Anticancer Drug Screen. Data for the cln2 rad14 strain (AID 165).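 Further: 0% = growth equal to vehicle treated cultures.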 Conditions: S. cerevisiae cln2 rad14 strain, at 50.0 µM, stronger effect = higher value. The method, boiled down: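 Growth of compound-exposed yeast (cln2 rad14 genotype) measured and expressed as inhibition relative to vehicle.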
The nature of test [5]: NCI Yeast Anticancer Drug Screen. Data for the bub3 strain (AID 167). As to conditions: S. cerevisiae bub3 mutant strain, at 50.0 µM, stronger effect = higher value. The method, boiled down:
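Growth of a checkpoint-deficient yeast mutant is measured after compound exposure. Values represent inhibition relative to vehicle.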

Test [6] in a line: NCI Yeast Anticancer Drug Screen. Data for the mlh1 rad18 strain (AID 175). Conditions: S. cerevisiae mlh1 rad18 strain growth inhibition; at 50.0 µM; stronger effect = higher value. The essentials: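 In this whole-cell yeast screen, a strain with altered DNA damage repair is challenged with compound, and its growth is measured against matched vehicle-treated controls.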

Compounds without any hit were thinned out: in the full panel of roughly 79,000, 15% have a hit. A number with no mark means an inactive call. The source made the active and inactive calls. No stated cut-off is given here; in the data, active means growth inhibition above about 70%; inactive means the rest.

For the molecule `COc1ccccc1-c1coc2c(ccc3oc(C(C)C)cc32)c1=O`, the growth inhibition was -19.2% in test [1]; 20% in test [2]; 3.25% in test [3]; -52% in test [4]; -0.5% in test [5]; 22.6% in test [6].

Regarding `O=C(CCc1cc(O)ccc1O)OCCc1ccccc1`, the growth inhibition is 30.9% in test [1]; 71.2% (active) in test [2]; 91.6% (active) in test [3]; 85.3% (active) in test [4]; 88.4% (active) in test [5]; 91.5% (active) in test [6].

With `CCOC(CN(C)C(=S)Nc1cccc2ccccc12)OCC`, the growth inhibition in test [1] was -27.1%; in test [2], -30.1%; in test [3] it was -2.2%; in test [4], -6.45%; in test [5], -6.9%; in test [6] it was -13.2%.

For the molecule `O=C(O)c1nccc2c([N+](=O)[O-])cccc12`, the growth inhibition in test [1] was -2.4%; in test [2], 6.4%; in test [3] it was 16.6%; in test [4] it was -13.5%; in test [5], -4.4%; in test [6] it was -12.9%.

On to `CC(=O)OCC1OC(n2c(C)c(N=Nc3ccccc3)c(C)c(C#N)c2=S)C(OC(C)=O)C(OC(C)=O)C1OC(C)=O` (stereo not given), for which the growth inhibition in test [1] is -17.7%; in test [2], -17.6%; in test [3], -1.7%; in test [4], -1%; in test [5], -10.3%; in test [6], 14.8%.

For the molecule `C=CCN(CC=C)CCNc1cc(C)nc(Nc2nc3ccc(Cl)cc3[nH]2)n1`, the growth inhibition was 90.6% (active) in test [1]; 50.4% in test [2]; 93.2% (active) in test [3]; 82% (active) in test [4]; 24.9% in test [5]; 91.5% (active) in test [6].

As to `O=C(Nc1cccc2ccccc12)ON1C(=O)c2ccccc2C1=O`, the growth inhibition in test [1] was -6.6%; in test [2] it was -39.6%; in test [3] it was -0.1%; in test [4], 12.5%; in test [5], -5.7%; in test [6], -2.4%.

As for `C[C@H]1CC[C@@H](C(C)(C)O)CC2=C1CC[C@@H]2C`, the growth inhibition is -0.2% in test [1]; -44.4% in test [2]; -13.2% in test [3]; 0.15% in test [4]; -10.6% in test [5]; -26.4% in test [6].

With `CCc1nc(N)nc(N)c1-c1ccc(NC(C)c2ccccc2)c([N+](=O)[O-])c1` (stereo not given), the growth inhibition in test [1] was 13.6%; in test [2], -8.4%; in test [3], 14.5%; in test [4], -1.1%; in test [5], 9.1%; in test [6] it was -7.6%.

Consider `CCN(CC)C1(C(F)C(F)(F)F)OCC2(CO1)COC(C(F)C(F)(F)F)(N(CC)CC)OC2` (stereo not given), for which the growth inhibition is -10.1% in test [1]; -13.4% in test [2]; -0.4% in test [3]; 2.3% in test [4]; 0.8% in test [5]; 6.6% in test [6].

On to `CN(C)c1ccc(/C=c2/sc3nc(=O)c(-c4ccccc4NC(=O)C(F)(F)F)nn3c2=O)cc1`, for which the growth inhibition in test [1] was 3.95%; in test [2], 2.65%; in test [3], -5.95%; in test [4] it was -12.1%; in test [5], -20.4%; in test [6], -5.15%.

Turning to `CN(C)c1ccc2c(c1)Cc1cc(N3C(=O)C=CC3=O)ccc1-2`, the growth inhibition in test [1] was 97.3% (active); in test [2], 98% (active); in test [3] it was 98.9% (active); in test [4], 97.6% (active); in test [5], 98.2% (active); in test [6], 98.5% (active).

Regarding `C=CCNC(=O)CCCCCCC/C=C\CCCCCCCC`, the growth inhibition is 16.6% in test [1]; -8.5% in test [2]; -1.45% in test [3]; -27.6% in test [4]; -2.85% in test [5]; 9.4% in test [6].

On to `OCc1ccc(CO)cc1`, for which the growth inhibition is 18.4% in test [1]; 29.6% in test [2]; -15.6% in test [3]; -4.2% in test [4]; 8.65% in test [5]; 7.2% in test [6].

As for `O=C(NO)c1ccccc1O`, the growth inhibition in test [1] was 27.2%; in test [2], 21%; in test [3], -14.8%; in test [4], 4.2%; in test [5], 8%; in test [6], 17.8%.

For `CC(C)(CCc1nc2ccccc2[nH]1)C(=O)O`, the growth inhibition in test [1] was -18.1%; in test [2], -6.35%; in test [3] it was -1.35%; in test [4], -10%; in test [5], 1.05%; in test [6], -3.85%.

Turning to `COc1ccc(OC)c(NC(=O)C(=O)NNC(=O)c2sc(NNC(C)=O)nc2C)c1`, the growth inhibition in test [1] was 66.7%; in test [2] it was 28.8%; in test [3], 47.4%; in test [4], 26.5%; in test [5], 61%; in test [6], 30.8%.

For the molecule `COc1nc(NC2OCC(O)C(O)C2O)c(C(C)=O)c(=O)n1C` (stereo not given), the growth inhibition in test [1] was 3.5%; in test [2], -2.65%; in test [3], 7.05%; in test [4], -0.25%; in test [5], -19.4%; in test [6] it was -0.7%.

For `COc1cc2c(cc1C1=NC(C)(C)CO1)OCO2`, the growth inhibition in test [1] was -7.35%; in test [2] it was -18.7%; in test [3], -28.9%; in test [4] it was -0.6%; in test [5], -24.1%; in test [6] it was -49.2%.

Turning to `CC1(N)CCC(C(C)(C)N)CC1` (stereo not given), the growth inhibition was 28.1% in test [1]; -8.75% in test [2]; 10.8% in test [3]; -30.3% in test [4]; 2.35% in test [5]; 8.8% in test [6].

Values taken from PubChem BioAssay (NCI).
